This is a sample that favours compounds with a hit; in the whole collection about 28% have one here.
PTK2B oligo ant – antagonists of Pyk2 self-association, primary screen, Q293 cells, FERM NanoBiT luminescence, HTS; Protein-tyrosine kinase 2-beta (Homo sapiens), Q14289; active compounds read low; z-score (the deposit names both 25 µM and 10 µM); 99,000 tested, 0.83% active; AID 1347419, 2020;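 active = Z-score of -3 or lower, scaled per plate to the spread of control and sample wells; inactive = z-score above -3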;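 note: negative z-score means lost luminescence so less FERM oligomerization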
Target sequence (Q14289 whole entry, looked up): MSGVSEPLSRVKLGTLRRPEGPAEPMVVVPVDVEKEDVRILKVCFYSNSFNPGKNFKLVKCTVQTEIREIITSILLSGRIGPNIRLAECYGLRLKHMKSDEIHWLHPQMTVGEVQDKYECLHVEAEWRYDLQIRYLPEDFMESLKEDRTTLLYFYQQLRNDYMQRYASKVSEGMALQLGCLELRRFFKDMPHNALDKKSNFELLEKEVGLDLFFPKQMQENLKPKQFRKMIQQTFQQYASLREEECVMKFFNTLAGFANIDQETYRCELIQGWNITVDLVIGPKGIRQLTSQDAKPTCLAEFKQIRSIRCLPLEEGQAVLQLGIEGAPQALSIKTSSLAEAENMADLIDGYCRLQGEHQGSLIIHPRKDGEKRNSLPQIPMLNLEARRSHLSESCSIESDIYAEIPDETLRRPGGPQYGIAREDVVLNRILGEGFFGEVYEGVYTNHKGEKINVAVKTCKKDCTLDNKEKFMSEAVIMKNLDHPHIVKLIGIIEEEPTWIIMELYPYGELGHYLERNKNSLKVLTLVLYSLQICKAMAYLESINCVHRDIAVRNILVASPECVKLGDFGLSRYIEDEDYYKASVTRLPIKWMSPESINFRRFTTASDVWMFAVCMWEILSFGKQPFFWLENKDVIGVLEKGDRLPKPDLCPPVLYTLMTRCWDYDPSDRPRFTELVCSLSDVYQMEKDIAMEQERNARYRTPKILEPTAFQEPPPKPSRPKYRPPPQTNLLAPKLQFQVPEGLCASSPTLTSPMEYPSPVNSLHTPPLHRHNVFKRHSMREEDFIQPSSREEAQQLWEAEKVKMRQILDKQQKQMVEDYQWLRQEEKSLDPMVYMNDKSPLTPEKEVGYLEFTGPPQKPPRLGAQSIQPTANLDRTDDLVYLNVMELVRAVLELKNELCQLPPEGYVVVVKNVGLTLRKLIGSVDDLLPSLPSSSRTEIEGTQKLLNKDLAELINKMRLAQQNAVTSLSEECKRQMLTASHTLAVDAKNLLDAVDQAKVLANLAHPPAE
CYP2C19 inhib – blockers of cytochrome P450 2C19 activity – biochemical, luminescence, ADME assay, primary screen; P33261; CYP2C19 Supersomes, luciferin-H EGE luminescence, 30 min; inhibition, % at 5 µM; 96,000 tested, 21% active; AID 778, 2007;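 active = CYP2C19 inhibition above a set limit at 5 µM in the primary screen, cut at about 50% in these data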
CYP2C9 activ – human CYP2C9 activators, primary screen, biochemical, luminescence | Cytochrome P450 2C9 (Homo sapiens), P11712 | recombinant CYP2C9, luciferin-H conversion; active compounds read high; factor 1 = untreated enzyme, 0 = blocked | activation factor at 5 µM | 96,000 tested, 1.4% active;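 active = activation factor of 2 or more for CYP2C9 at a 5 µM dose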
CYP2C9 inh – blockers of cytochrome P450 2C9 activity – biochemical, luminescence, ADME assay, primary screen; P11712; CYP2C9 Supersomes, luciferin-H conversion; inhibition, % at 5 µM; 96,000 tested, 20% active;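 active = blocking of liver enzyme CYP2C9 beyond about 50% at 5 µM, limit read from the data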
CYP2C19 act – human CYP2C19 activators, primary screen, biochemical, luminescence. Cytochrome P450 2C19 (Homo sapiens), P33261. recombinant CYP2C19, luciferin-H EGE luminescence; active compounds read high; 0 = fully inhibited enzyme, 1 = untreated enzyme. activation factor at 5 µM. 96,000 tested, under 10 active;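 active = activation factor of at least 2 at 5 µM in the primary screen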
A number is an active result; - = inactive; . = no result given.

SMILES | PTK2B oligo ant | CYP2C19 inhib | CYP2C9 activ | CYP2C9 inh | CYP2C19 act
COc1ccc(Br)cc1CNC(=O)Nc1cccs1 | - | 76 | - | 67 | -
NS(=O)(=O)c1ccc(Cc2ncc(C(F)(F)F)cc2Cl)s1 | - | - | - | - | -
Cc1ccc(-c2noc(CCC(=O)NC3CCCc4ccccc43)n2)cc1 (stereo not drawn) | - | - | - | 62 | -
Clc1ccc(CSc2nnc(NC3=NCCCCC3)s2)cc1 | - | 91 | - | 67 | -
O=C1CCC([N+](=O)[O-])C(c2ccc(Cl)cc2)N1 (stereo not drawn) | - | - | - | - | -
COc1ccc(C(=O)Nc2ccc(S(=O)(=O)N3CCc4ccccc43)cc2)cc1 | -3.1 | . | . | . | .
Cc1nnc(NC(=O)c2ccccc2Br)s1 | - | - | - | 55.2 | -
CCc1nc(SCC(=O)Nc2ccc3c(c2)OCCO3)c2oc3ccccc3c2n1 | - | - | - | 52 | -
CC(CC(=O)Nc1ccncc1)c1ccccc1 (stereo not drawn) | - | 98.0 | - | 95.6 | -
Cc1ccc(SCCNC(=O)c2ccc(C)c(S(=O)(=O)Nc3cccc(C)c3)c2)cc1 | - | 62.5 | - | 71.4 | -
Cc1nn(CCC(=O)NNC(=S)NCC(C)C)c(C)c1Br | - | 62.7 | - | 91.1 | -
O=C(c1ccncc1)N1C2C=CC(C2)C1(C(F)(F)F)C(F)(F)F (stereo not drawn) | . | - | - | 61 | -
O=C(CC1N=C2c3ccccc3N=C(SCc3ccc(F)cc3)N2C1=O)NCc1ccco1 (stereo not drawn) | - | - | - | - | -
COc1ccc(CNC(=O)CN(c2cc(C)cc(C)c2)S(=O)(=O)c2c(C)noc2C)cc1 | . | - | - | - | -
CCCC(=O)N(CCc1ccc(OC)cc1)Cc1nc2ccccc2c(=O)[nH]1 | - | - | - | - | -
CN(C)CCCOC(=O)c1ccccc1Cl | - | - | - | - | -
Cc1cc(C)c(C#N)c(SCS(=O)Cc2ccc(Cl)cc2)n1 (stereo not drawn) | - | 94.9 | - | 58.9 | -
Cc1noc(C)c1S(=O)(=O)N1CCC(C(=O)N2CCN(c3ccccc3Cl)CC2)CC1 | - | - | - | - | -
CC(=O)Nc1ccc(OCC(=O)c2ccc(C)cc2C)cc1 | - | 72.2 | - | - | -
CC(C)(C)N1CC2(c3ccccc3)CN(C(C)(C)C)CC(c3ccccc3)(C1)C2=O | - | - | - | - | -
O=C(Cn1cnc2c(oc3ccccc32)c1=O)c1ccccc1 | - | - | - | - | -
COCCCn1c(SCc2cccc(C(F)(F)F)c2)nc2cc(OC)c(OC)cc2c1=N | - | - | - | 82.0 | -
CC(=O)NC(Cc1c[nH]c2ccccc12)C(=O)OCC(=O)Nc1cc(C)on1 (stereo not drawn) | - | 87 | - | 84 | -
Cc1cccc(OCC(=O)Nc2nc3ccc([N+](=O)[O-])cc3s2)c1C | - | - | - | - | -
O=C(c1ccc(Cl)cc1)N(Cc1cccs1)C1CCS(=O)(=O)C1 (stereo not drawn) | - | - | - | - | -
SMILES | PTK2B oligo ant | CYP2C19 inhib | CYP2C9 activ | CYP2C9 inh | CYP2C19 act
Clc1ccc(-c2nc(NCCN3CCOCC3)c3ccccc3n2)cc1 | - | - | - | 50.4 | -
COc1ccnc(N=CNOCc2ccc(F)cc2Cl)c1C#N | - | - | - | - | -
Cc1occc1-c1nnc(SCC(=O)Nc2ccccc2)n1Cc1ccccc1 | - | - | - | 62 | -
CCCCNC(=S)NNC(=O)c1csc2ccccc12 | - | 62 | - | - | -
COC(=O)c1ccc(C2C(C(=O)OC(C)C)=C(C)N=C3SCCC(=O)N32)cc1 (stereo not drawn) | . | - | - | - | -
Cc1ccc(-c2cc(-c3ccccc3[N+](=O)[O-])[nH]n2)c(O)c1 | - | - | - | 77.5 | -
CCOC(=O)C1CCN(C(C)=C2C(=O)c3ccccc3C2=O)CC1 | - | - | - | - | -
CCCC(=O)Nc1cccc(Oc2nc(C)cc(C)c2C#N)c1 | - | - | - | - | -
Cc1ccc(S(=O)(=O)Cn2nnnc2C(c2ccc(F)cc2)N2CCC(C(N)=O)CC2)cc1 (stereo not drawn) | - | - | - | - | -
CCC(C)(C)c1nnc(NC(=O)c2ccc([N+](=O)[O-])cc2)s1 | - | - | - | - | -
O=C(CN1CCN(S(=O)(=O)c2ccc(Cl)cc2)CC1)Nc1ccc2c(c1)OCCO2 | - | - | - | - | -
O=C(COc1ccccc1)NCc1cccs1 | - | 57.9 | - | - | -

Bioassay records deposited in PubChem by Sanford-Burnham Center for Chemical Genomics.
